Reference: ChEMBL document CHEMBL1961873, “Compounds: GSK PKIS; Assays: Nanosyn kinase panel” (2012)

Tests used:
[1] = target: Sphingosine kinase 1 (Homo sapiens) (UniProt Q9NYA1); settings: at 1 µM;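 further: mean SPHK1 inhibition value reported from the GSK PKIS kinase panel screen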
[2] = target: T1, Sphingosine kinase 2 (Homo sapiens) (UniProt Q9NRA0); settings: at 0.1 µM
T1 sequence (whole entry): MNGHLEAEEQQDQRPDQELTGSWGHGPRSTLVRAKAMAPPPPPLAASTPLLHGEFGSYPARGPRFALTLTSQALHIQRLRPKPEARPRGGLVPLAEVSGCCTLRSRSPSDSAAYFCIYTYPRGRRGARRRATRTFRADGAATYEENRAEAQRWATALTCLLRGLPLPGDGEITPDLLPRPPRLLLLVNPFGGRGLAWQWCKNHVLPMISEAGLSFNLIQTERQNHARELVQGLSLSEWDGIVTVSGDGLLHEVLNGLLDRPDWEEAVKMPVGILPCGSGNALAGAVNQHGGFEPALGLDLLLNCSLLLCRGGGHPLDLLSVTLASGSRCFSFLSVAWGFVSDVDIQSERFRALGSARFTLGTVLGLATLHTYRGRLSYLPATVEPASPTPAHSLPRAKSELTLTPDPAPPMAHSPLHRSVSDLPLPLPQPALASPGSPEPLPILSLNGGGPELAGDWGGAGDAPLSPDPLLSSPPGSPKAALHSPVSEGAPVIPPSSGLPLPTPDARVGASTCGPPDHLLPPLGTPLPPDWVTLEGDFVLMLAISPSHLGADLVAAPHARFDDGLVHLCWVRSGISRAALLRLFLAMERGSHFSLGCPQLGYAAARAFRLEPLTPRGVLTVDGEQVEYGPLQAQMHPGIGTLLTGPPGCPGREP

[3] = target: T1, Sphingosine kinase 2 (Homo sapiens); settings: at 1 µM
[4] = target: Casein kinase II subunit alpha (Homo sapiens) (UniProt P68400); settings: at 0.1 µM
[5] = target: Casein kinase II subunit alpha (Homo sapiens) (UniProt P68400); settings: at 1 µM
[6] = target: T2, Inhibitor of nuclear factor kappa-B kinase subunit alpha (Homo sapiens) (UniProt O15111); settings: at 0.1 µM
T2 sequence (whole entry): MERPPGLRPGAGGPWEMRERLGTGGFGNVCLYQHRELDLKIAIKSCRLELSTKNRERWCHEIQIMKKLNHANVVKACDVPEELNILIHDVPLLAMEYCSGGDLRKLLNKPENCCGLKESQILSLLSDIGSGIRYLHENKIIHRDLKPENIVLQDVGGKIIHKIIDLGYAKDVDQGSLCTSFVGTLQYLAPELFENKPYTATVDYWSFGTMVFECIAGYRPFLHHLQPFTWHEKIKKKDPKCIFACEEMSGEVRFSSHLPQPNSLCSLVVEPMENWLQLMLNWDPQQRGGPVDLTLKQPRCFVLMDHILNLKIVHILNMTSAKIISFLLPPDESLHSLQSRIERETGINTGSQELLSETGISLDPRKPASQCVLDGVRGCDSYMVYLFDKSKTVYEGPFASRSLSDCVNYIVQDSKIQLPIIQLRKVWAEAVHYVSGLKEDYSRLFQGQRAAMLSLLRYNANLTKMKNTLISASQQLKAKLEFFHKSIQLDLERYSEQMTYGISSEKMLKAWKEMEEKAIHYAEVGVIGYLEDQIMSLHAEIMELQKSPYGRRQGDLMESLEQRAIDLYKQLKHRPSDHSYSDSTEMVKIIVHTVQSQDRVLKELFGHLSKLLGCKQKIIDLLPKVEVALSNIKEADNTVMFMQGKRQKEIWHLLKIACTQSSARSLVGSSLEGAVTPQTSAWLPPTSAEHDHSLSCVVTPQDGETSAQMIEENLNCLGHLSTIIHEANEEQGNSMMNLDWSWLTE

[7] = target: T2, Inhibitor of nuclear factor kappa-B kinase subunit alpha (Homo sapiens); settings: at 1 µM
[8] = target: T3, Inhibitor of nuclear factor kappa-B kinase subunit beta (Homo sapiens) (UniProt O14920); settings: at 0.1 µM
T3 sequence (whole entry): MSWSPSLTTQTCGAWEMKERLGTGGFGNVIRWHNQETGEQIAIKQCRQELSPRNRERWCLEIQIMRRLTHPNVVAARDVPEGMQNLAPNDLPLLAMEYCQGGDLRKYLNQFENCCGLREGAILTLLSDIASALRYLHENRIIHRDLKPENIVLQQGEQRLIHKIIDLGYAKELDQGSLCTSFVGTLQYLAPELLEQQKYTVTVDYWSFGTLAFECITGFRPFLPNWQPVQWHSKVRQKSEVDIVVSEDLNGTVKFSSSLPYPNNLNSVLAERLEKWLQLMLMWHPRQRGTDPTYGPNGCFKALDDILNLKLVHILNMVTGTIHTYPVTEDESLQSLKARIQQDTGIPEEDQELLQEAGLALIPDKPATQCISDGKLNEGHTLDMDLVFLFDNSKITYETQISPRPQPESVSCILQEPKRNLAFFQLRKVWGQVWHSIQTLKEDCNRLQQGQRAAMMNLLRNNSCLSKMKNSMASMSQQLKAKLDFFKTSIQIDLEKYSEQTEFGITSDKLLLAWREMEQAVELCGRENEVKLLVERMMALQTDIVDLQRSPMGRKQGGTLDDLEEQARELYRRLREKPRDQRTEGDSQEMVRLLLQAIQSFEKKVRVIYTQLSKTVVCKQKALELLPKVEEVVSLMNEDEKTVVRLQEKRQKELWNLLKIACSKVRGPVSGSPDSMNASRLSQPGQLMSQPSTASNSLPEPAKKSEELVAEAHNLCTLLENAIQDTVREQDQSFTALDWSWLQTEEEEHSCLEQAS

[9] = target: T3, Inhibitor of nuclear factor kappa-B kinase subunit beta (Homo sapiens); settings: at 1 µM
[10] = target: T4, Inhibitor of nuclear factor kappa-B kinase subunit epsilon (Homo sapiens) (UniProt Q14164); settings: at 0.1 µM
T4 sequence (whole entry): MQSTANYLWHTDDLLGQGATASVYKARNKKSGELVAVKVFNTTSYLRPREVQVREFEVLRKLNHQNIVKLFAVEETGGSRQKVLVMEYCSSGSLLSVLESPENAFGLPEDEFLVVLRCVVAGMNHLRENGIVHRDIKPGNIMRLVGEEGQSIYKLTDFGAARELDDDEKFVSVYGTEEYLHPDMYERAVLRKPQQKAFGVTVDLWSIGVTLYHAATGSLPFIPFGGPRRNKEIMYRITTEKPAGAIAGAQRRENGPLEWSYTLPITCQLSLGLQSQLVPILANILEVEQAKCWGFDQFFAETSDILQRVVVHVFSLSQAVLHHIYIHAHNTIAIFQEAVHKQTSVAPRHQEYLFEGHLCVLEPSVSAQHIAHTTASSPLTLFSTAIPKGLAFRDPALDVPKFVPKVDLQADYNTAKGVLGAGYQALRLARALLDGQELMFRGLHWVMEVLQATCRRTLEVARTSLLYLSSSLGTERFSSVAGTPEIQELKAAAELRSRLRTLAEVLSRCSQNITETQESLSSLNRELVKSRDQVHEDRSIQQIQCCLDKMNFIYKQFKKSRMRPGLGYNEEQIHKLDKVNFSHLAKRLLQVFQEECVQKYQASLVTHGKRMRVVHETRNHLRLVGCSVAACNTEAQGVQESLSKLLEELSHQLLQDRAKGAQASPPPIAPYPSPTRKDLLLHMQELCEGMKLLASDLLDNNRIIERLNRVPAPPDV

[11] = target: T4, Inhibitor of nuclear factor kappa-B kinase subunit epsilon (Homo sapiens); settings: at 1 µM
[12] = target: T5, Serine/threonine-protein kinase Nek1 (Homo sapiens) (UniProt Q96PY6); settings: at 0.1 µM
T5 sequence (whole entry): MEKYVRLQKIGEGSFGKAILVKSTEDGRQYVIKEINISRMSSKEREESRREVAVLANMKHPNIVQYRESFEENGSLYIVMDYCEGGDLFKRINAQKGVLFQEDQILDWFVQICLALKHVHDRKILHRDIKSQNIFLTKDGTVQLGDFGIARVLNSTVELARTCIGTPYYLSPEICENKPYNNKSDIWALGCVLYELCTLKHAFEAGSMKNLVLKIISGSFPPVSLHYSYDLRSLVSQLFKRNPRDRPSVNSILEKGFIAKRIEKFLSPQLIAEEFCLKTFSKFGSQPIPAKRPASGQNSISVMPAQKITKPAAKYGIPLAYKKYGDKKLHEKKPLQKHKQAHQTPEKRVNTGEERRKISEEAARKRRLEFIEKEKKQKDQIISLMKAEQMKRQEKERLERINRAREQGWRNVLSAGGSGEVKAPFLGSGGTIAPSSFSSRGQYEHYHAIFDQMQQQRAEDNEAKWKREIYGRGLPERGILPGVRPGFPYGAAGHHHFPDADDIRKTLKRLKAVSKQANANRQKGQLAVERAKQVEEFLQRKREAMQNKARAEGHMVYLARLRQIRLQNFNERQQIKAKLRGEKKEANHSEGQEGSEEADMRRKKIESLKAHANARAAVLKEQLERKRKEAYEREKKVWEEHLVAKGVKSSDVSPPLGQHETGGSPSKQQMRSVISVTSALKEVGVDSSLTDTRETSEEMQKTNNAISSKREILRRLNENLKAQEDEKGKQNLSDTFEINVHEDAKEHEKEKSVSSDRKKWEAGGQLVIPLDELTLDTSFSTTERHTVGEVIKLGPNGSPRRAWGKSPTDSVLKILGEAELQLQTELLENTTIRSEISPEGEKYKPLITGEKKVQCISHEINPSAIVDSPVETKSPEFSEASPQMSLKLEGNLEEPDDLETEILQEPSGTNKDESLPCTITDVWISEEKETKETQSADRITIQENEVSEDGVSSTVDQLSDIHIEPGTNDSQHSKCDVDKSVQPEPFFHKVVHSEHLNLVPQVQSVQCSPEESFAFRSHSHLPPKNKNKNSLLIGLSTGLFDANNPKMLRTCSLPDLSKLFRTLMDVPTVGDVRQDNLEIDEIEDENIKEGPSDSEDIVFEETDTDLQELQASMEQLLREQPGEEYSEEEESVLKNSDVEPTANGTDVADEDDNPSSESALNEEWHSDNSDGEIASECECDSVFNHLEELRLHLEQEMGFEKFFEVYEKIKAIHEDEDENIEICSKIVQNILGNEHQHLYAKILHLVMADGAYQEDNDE

[13] = target: T5, Serine/threonine-protein kinase Nek1 (Homo sapiens); settings: at 1 µM
[14] = target: T6, Serine/threonine-protein kinase Nek2 (Homo sapiens) (UniProt P51955); settings: at 0.1 µM
T6 sequence (whole entry): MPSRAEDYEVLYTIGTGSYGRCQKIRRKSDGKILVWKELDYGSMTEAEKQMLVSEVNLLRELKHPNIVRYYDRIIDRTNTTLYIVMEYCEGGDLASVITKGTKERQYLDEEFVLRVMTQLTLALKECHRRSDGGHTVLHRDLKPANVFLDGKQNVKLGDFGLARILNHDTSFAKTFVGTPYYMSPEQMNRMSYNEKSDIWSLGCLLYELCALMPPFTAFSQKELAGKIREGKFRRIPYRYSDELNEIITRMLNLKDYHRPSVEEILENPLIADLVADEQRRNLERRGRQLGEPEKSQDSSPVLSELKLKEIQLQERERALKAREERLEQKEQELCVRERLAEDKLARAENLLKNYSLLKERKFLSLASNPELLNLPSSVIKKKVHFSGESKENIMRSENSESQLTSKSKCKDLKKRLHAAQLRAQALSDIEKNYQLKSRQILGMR

[15] = target: T6, Serine/threonine-protein kinase Nek2 (Homo sapiens); settings: at 1 µM
[16] = target: Serine/threonine-protein kinase Nek6 (Homo sapiens) (UniProt Q9HC98); settings: at 0.1 µM
[17] = target: Serine/threonine-protein kinase Nek6 (Homo sapiens) (UniProt Q9HC98); settings: at 1 µM
[18] = target: Serine/threonine-protein kinase Nek7 (Homo sapiens) (UniProt Q8TDX7); settings: at 0.1 µM
[19] = target: Serine/threonine-protein kinase Nek7 (Homo sapiens) (UniProt Q8TDX7); settings: at 1 µM
[20] = target: T7, Serine/threonine-protein kinase Nek9 (Homo sapiens) (UniProt Q8TD19); settings: at 0.1 µM;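 further: reported value is the mean percent inhibition of NEK9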
T7 sequence (whole entry): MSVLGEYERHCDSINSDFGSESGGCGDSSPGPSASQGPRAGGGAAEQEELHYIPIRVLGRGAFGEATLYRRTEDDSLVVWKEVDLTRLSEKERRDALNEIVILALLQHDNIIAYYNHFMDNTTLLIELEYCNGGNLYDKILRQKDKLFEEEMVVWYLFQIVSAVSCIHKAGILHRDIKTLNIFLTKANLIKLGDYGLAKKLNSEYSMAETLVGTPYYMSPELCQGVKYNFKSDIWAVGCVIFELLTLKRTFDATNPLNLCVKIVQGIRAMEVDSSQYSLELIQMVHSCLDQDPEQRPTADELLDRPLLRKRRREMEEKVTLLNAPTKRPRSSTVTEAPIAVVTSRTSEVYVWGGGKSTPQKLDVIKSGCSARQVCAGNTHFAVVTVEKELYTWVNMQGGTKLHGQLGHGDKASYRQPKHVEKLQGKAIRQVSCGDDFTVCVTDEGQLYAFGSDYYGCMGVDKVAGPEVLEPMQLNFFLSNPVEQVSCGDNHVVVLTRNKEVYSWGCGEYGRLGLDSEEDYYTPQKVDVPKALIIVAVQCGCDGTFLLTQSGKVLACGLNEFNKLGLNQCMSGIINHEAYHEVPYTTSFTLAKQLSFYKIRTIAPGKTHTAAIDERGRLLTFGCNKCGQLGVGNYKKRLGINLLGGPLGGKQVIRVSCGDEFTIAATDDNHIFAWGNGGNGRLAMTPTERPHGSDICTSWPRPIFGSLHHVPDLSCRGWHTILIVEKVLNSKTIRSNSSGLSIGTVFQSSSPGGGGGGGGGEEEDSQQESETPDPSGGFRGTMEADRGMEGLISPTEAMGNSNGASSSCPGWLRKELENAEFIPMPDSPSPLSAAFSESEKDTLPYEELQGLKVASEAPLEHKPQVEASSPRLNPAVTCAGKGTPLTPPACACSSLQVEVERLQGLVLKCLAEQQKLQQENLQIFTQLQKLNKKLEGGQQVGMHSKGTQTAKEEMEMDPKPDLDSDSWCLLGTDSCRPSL

Chain of Casein kinase II subunit alpha (Homo sapiens) (P68400 whole entry, looked up): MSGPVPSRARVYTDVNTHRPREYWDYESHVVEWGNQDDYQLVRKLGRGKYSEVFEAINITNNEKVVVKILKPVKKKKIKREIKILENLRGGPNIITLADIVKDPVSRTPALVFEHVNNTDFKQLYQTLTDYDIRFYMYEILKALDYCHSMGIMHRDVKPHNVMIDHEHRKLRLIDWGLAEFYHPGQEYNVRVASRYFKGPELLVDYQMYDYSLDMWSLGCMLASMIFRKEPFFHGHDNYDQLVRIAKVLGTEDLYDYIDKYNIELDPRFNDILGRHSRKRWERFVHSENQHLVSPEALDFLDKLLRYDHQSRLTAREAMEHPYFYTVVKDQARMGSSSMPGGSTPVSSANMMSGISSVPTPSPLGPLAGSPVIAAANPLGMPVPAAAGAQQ
Chain of Serine/threonine-protein kinase Nek6 (Homo sapiens) (Q9HC98 whole entry): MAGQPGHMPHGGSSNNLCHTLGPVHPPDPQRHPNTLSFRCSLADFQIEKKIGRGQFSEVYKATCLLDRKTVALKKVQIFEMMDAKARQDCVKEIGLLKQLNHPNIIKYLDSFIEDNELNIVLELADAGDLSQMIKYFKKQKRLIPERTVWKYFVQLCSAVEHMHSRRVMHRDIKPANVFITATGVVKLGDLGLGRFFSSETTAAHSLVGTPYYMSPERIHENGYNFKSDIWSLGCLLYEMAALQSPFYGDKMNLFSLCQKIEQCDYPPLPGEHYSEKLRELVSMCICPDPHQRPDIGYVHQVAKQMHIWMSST
Chain of Serine/threonine-protein kinase Nek7 (Homo sapiens) (Q8TDX7 whole entry, looked up): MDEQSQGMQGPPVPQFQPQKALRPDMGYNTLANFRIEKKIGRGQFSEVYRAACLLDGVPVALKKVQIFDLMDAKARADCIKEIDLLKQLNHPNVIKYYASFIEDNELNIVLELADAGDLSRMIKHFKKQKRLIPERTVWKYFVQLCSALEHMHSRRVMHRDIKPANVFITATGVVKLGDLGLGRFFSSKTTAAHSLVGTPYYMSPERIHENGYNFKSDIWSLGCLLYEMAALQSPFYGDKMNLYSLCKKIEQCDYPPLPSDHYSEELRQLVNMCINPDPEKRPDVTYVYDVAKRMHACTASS
Chain of Sphingosine kinase 1 (Homo sapiens) (Q9NYA1 whole entry): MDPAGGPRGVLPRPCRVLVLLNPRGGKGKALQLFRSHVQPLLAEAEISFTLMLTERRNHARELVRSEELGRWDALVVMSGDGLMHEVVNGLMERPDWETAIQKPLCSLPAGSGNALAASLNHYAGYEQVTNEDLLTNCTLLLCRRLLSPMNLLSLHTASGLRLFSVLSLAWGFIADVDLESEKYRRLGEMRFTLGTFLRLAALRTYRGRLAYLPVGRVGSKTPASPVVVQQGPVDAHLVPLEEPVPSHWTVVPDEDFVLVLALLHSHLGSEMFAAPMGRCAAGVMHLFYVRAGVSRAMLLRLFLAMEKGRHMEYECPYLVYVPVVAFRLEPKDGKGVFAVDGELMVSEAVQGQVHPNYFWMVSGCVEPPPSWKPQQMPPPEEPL

COc1cc2c(cc1Nc1nc(Nc3cccc(F)c3C(N)=O)c3cc[nH]c3n1)N(C(=O)CN1CCN(C(C)C)CC1)CC2
inhibition [1]: 1.21%
inhibition [2]: -0.45%
inhibition [3]: -0.67%
inhibition [4]: 6.72%
inhibition [5]: 10.1%
inhibition [6]: 2.84%
inhibition [7]: 4.05%
inhibition [8]: 5.51%
inhibition [9]: 1.47%
inhibition [10]: 3.12%
inhibition [11]: 2.31%
inhibition [12]: 2.53%
inhibition [13]: 6.64%
inhibition [14]: 2.3%
inhibition [15]: 2.17%
inhibition [16]: 1.18%
inhibition [17]: 1.05%
inhibition [18]: 3.3%
inhibition [19]: 6.3%
inhibition [20]: 0.4%
